Laboratory results published in PubChem BioAssay (NCATS).
“And” between values parts separate entries of the source, which are not always exact repeats. Equal entries are not always repeated. Inconclusive results are not listed. The source made the active and inactive calls. Unless noted, calls come from the whole dose curve; as a rule, active = well fitted curve in the direction sought with a large enough effect; inconclusive = small, poorly fitted or top-dose-only effect, or another doubt; inactive = no such curve, though single readings can be large; an effect the other way counts as inactive or inconclusive.

Key:
[1] = target: Lysosomal acid glucosylceramidase (Homo sapiens) (UniProt P04062); experiment: Glucocerebrosidase-p2 (AID 348; in the data active = potency below about 10 µM; note: potency is the fitted concentration of half-maximal effect); conditions: purified GBA, blue fluorogenic substrate, 40 min
Summary of the method: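 Compounds titrated from 0.6 nM upwards against 0.2 nM enzyme in pH 5.9 citric acid/KH2PO4, taurocholate, tween-20; blue fluorogenic substrate 80 uM, 40 min room temperature, stopped and read Ex 365/Em 440 for AC50.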

[2] = AP1 Signaling Pathway (AID 357; active = well fitted curve in either direction with a large enough effect, not every such curve was filed as active;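 note: ME-180 reporter cells stimulated with EGF at its EC50 level; % is set by controls: 0 for no effect and ±100 for the full control effect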); conditions: ME-180 AP-1-bla reporter, EGF-induced, beta-lactamase ratio, 5 h; at 7.69 µM (top of the series) unless noted
Summary of the method: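 In this screen, ME-180 cells in Opti-MEM with 0.5% dialyzed FBS received EC50 EGF and compound titrations for 5 h. AP-1 reporter beta-lactamase was detected via CCF4 ratio, giving AC50 for positive and negative modulators.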

[3] = target: Cytochrome P450 1A2 (Homo sapiens) (UniProt P05177); experiment: p450-cyp1a2 (AID 410; calls by dose curve; note: potency is the fitted concentration of half-maximal effect;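 for activity change, negative = inhibition: -100% = full effect of reference inhibitor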); conditions: recombinant CYP1A2, luciferin-ME demethylation, luminescence; series mostly up to 57 µM
Summary of the method: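 20nM CYP1A2 with 100uM Luciferin-ME (at Km) in 100mM KPO4; compound preincubated 10 min, NADPH regeneration added, 60 min at room temperature. Luciferin quantified by luminescence after detection reagent; normalized to 57 uM furafylline.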

[4] = NFAT Signaling Pathway (AID 444; active = well fitted curve in either direction with a large enough effect, not every such curve was filed as active;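 note: carbachol stimulus at about its EC50 of 1 µM final; % is set by controls: 0 for no effect and ±100 for the full control effect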); conditions: Jurkat NFAT-bla M1, carbachol, beta-lactamase ratio, 5 h; at 7.69 µM (top of the series) unless noted
Summary of the method: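 Jurkat cells carrying an NFAT-driven β-lactamase reporter and co-transfected muscarinic M1 receptor were treated with compound plus carbachol (1 uM final, an EC50 level) for 5 h at 37 °C. CCF4 loading followed for 1 h at RT; 460/530 nm ratio gave %activity.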

[5] = Stat Signaling Pathway (AID 446; active = well fitted curve in either direction with a large enough effect, not every such curve was filed as active;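 note: ME-180 cervical cancer cells given 40 pM IL-6 alongside compound; SIE-controlled beta-lactamase reporter measured as 460/530 nm FRET emission ratio; % is set by controls: 0 for no effect and ±100 for the full control effect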); conditions: ME-180 SIE beta-lactamase reporter, IL-6 stimulated, 5 h; at 7.69 µM (top of the series) unless noted
Summary of the method: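 Screening format detects activators and inhibitors alike: ME-180 SIE-bla cells stimulated at 40 pM IL-6 for 5 hrs with compound, then dual-emission beta-lactamase read at 405 nm excitation.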

[6] = target: Glucocorticoid receptor (Homo sapiens) (UniProt P04150); experiment: GR-EFC Redistribution (AID 451; calls by dose curve; note: potency is the fitted concentration of half-maximal effect); conditions: CHO-K1 GR-EFC translocation, beta-gal luminescence, 2 h
Summary of the method: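 CHO-K1 cells stably expressing nuclear-localized β-gal enzyme acceptor and GR fused C-terminally to the enzyme donor fragment; ligand-driven nuclear translocation restores β-gal by complementation. Compounds titrated up to 46 uM final, 2 h at 37 °C; luminescence read.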

[7] = target: Mitogen-activated protein kinase 10 (Mus musculus) (UniProt Q61831); experiment: JNK3 AlphaScreen Assay (AID 530; active = well fitted curve in either direction with a large enough effect, not every such curve was filed as active;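 note: kinase came from lysate of stimulated human HepG2 cells; signal reports phosphorylation of biotinylated GST-cJun 1-79 at Ser73 with 10 µM ATP; % is set by controls: 0 for no effect and ±100 for the full control effect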); conditions: JNK3 lysate, c-Jun phosphorylation; series mostly up to 57.1 µM
Summary of the method: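 Inhibitors reduce antibody binding to phosphorylated biotin-cJun, lowering AlphaScreen luminescence. Lysates from HepG2 cells pre-activated by IL-1beta plus TNF-alpha supplied JNK3; compounds were titrated.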

[8] = target: 3',5'-cyclic-AMP phosphodiesterase 4B (Homo sapiens) (UniProt Q07343); experiment: qHTS Assay for Inhibitors of PDE-IV (AID 607; active = well fitted activation curve with a large enough effect in the main read-out, with a control signal flat, not every such curve was filed as active; note: % of control where 0% means no effect); conditions: HEK293 ACTOne CNG channel cells, membrane potential fluorescence; series mostly up to 22.9 µM
Summary of the method: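 The readout is membrane depolarisation from a cAMP-sensing CNG channel, detected with a potential dye at ex 535/em 590. Cells were HEK293-derived (endogenous PDE-IV) at 1000 cells/well, titrated up to 22.9 uM final.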

[9] = target: Cytochrome P450 3A4 (Homo sapiens) (UniProt P08684); experiment: qHTS Assay for Inhibitors and Substrates of Cytochrome P450 3A4 (AID 884); conditions: recombinant CYP3A4, Luciferin-PPXE luminescence; series mostly up to 57.1 µM; note: nearly all actives have a fitted effect of over 50% in size; note: potency is the fitted concentration of half-maximal effect
Summary of the method: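 20 nM human CYP3A4 with 25 uM Luciferin-PPXE (at KM) in 200 mM KPO4, preincubated 10 min with compound; NADPH regeneration started a 60 min RT reaction. Luciferin detected by luminescence, normalized to 57 uM ketoconazole as full inhibition.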

[10] = target: Cytochrome P450 3A4 (Homo sapiens) (UniProt P08684); experiment: qHTS Assay for Activators of Cytochrome P450 3A4 (AID 885); conditions: recombinant CYP3A4, Luciferin-PPXE luminescence, 60 min; series mostly up to 57.1 µM; note: nearly all actives have a fitted effect of over 65% in size
Summary of the method: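 Steps: enzyme/substrate mix dispensed; compound added, 10 min RT; NADPH regeneration solution added, 60 min RT; luciferin detection buffer stops reaction; 20 min later luminescence measured.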

[11] = qHTS Assay for Lipid Storage Modulators (AID 1519; calls by dose curve); conditions: Drosophila S3 cells, BODIPY lipid droplet/cell ratio, laser cytometry, cells loaded with oleic acid
Summary of the method: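 Cells seeded at 5,000 per well were treated with compounds over a concentration series and loaded with oleic acid (400 uM, as added). Lipid droplet fluorescence (488 nm excitation, 500-530 nm channel) was read by laser-scanning cytometry and normalized to 20 uM Triacsin C.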

[12] = target: Rap guanine nucleotide exchange factor 3 (Homo sapiens) (UniProt O95398); experiment: Confirmatory qHTS for agonist of cAMP-regulated guanine nucleotide exchange factor 3 (EPAC1) (AID 1645881); conditions: EPAC1 Rap1B BODIPY-GDP exchange fluorescence; series mostly up to 154 µM;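 note: EPAC1 catalysed release of BODIPY-GDP from Rap1B seen as fluorescence loss; 100% = effect of cAMP agonist control; nearly all actives have a fitted effect of over 75% in size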
[13] = target: Rap guanine nucleotide exchange factor 4 (Homo sapiens) (UniProt Q8WZA2); experiment: Confirmatory qHTS for agonist of cAMP-regulated guanine nucleotide exchange factor 4 (EPAC2) (AID 1645884); conditions: EPAC2 GEF activity, Rap1B-BODIPY-GDP fluorescence; series mostly up to 154 µM;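 note: nucleotide exchange releases bodipy-GDP from Rap1 and this lowers its fluorescence; % is set by controls: 0 for no effect and ±100 for the full control effect; nearly all actives have a fitted effect of over 65% in size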
[14] = target: Rap guanine nucleotide exchange factor 4 (Homo sapiens) (UniProt Q8WZA2); experiment: Confirmatory qHTS for antagonist of cAMP-regulated guanine nucleotide exchange factor 4 (EPAC2) (AID 1645885); conditions: EPAC2 Rap1B-BODIPY-GDP exchange fluorescence, biochemical; series mostly up to 114 µM; note: nearly all actives have a fitted effect of over 25% in size; note: potency is the fitted concentration of half-maximal effect
[15] = target: Glucocorticoid receptor (Homo sapiens) (UniProt P04150); experiment: GR-GFP Redistribution (AID 450;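 active = compounds whose dose series gives a full or clear partial fitted curve of increased nuclear translocation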; note: potency is the fitted concentration of half-maximal effect); conditions: U2OS GR-GFP nuclear translocation, laser cytometry, 2 h
[16] = target: Ubiquitin carboxyl-terminal hydrolase 1 (Homo sapiens) (UniProt O94782); experiment: Inhibitors of USP1/UAF1: Pilot qHTS (AID 504865); conditions: purified USP1/UAF1, Ub-rhodamine cleavage fluorescence; series mostly up to 54.9 µM;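 note: rhodamine fluorescence freed from ubiquitin-rhodamine substrate followed over time; top concentration of the series differs between compounds; % is set by controls: 0 for no effect and ±100 for the full control effect; nearly all actives have a fitted effect of over 35% in size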
Summary of the method: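 USP1/UAF1 complex at 1 nM preincubated 15 min at room temperature with compound, then Ub-Rho substrate added at 150 nM final. Fluorescence (480/540 nm) read kinetically in 50 mM HEPES pH 7.8, 0.5 mM EDTA, 1 mM TCEP, 0.1 mg/ml BSA, 0.01% Tween-20.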

[17] = target: Dual specificity protein kinase CLK4 (Homo sapiens) (UniProt Q9HAZ1); experiment: qHTS Assay for Inhibitors of CDC-like Kinase 4 (Kinase-Glo Assay) (AID 1770); conditions: recombinant Clk4, Kinase-Glo ATP depletion luminescence; series mostly up to 66.7 µM; note: % is set by controls: 0 for no effect and ±100 for the full control effect; nearly all actives have a fitted effect of over 65% in size
Summary of the method: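 25 nM Clk4 with 100 uM RS repeat peptide and 1 uM ATP (final) in Tris pH7.5, 10 mM MgCl2, 4.5 h at room temperature. Remaining ATP measured by Kinase-Glo luciferase luminescence.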

[18] = target: Dual specificity protein kinase CLK4 (Homo sapiens) (UniProt Q9HAZ1); experiment: qHTS Assay for Inhibitors of CDC-like Kinase 4 (ADP-Glo Assay) (AID 1771); conditions: recombinant CLK4, ADP-Glo luminescence; series mostly up to 80 µM; note: % is set by controls: 0 for no effect and ±100 for the full control effect; nearly all actives have a fitted effect of over 70% in size
Summary of the method: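 25 nM Clk4 with 100 uM RS repeat peptide and 1 uM ATP (final) in buffer with 2 mM MgCl2, 0.5 mM EGTA, 2.5 mM DTT, 0.01% Triton X-100; 1 h at room temperature; ADP-Glo luminescence for ADP formed.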

[19] = target: Dual specificity protein kinase CLK4 (Homo sapiens) (UniProt Q9HAZ1); experiment: qHTS Assay for Inhibitors of CDC-like Kinase 4 (ADP-FP Assay) (AID 1795); conditions: Transcreener ADP fluorescence polarization; series mostly up to 50 µM;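 note: recombinant human CLK4 phosphorylating RS repeat peptide at 1 µM ATP; % is set by controls: 0 for no effect and ±100 for the full control effect; nearly all actives have a fitted effect of over 60% in size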
Summary of the method: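 Recombinant Clk4 (6.25 nM) phosphorylated 100 uM RS repeat peptide with 1 uM ATP in 25 mM Tris pH 7.5, 10 mM MgCl2, 0.5 mM EGTA, 2.5 mM DTT, 0.01% Triton X-100 for 1 h. ADP was detected by Transcreener ADP2 competitive fluorescence polarization after 30 min at room temperature.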

[20] = Confirmation and Secondary Assay for Modulators of Hemoglobin Beta Chain Splicing at IVS2 705 locus (AID 930); conditions: HeLa EGFP-705 splicing reporter, GFP fluorescence, 48 h; series mostly up to 38.3 µM;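 note: HeLa cells stably expressing the EGFP-705 splicing reporter; GFP fluorescence per well restored by corrected splicing of the IVS2-705 intron in EGFP; % of control where 0% means no effect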
Summary of the method: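 HeLa cells stably carrying EGFP interrupted by mutant beta-globin intron 2 (IVS2-705) treated 2 days at 37C with compound; 500 nM antisense PNA as control. Correct splicing read as total peak GFP intensity per well by laser-scanning cytometry.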

[21] = measured here: cell count channel max response
[22] = measured here: lipid channel max response

Sequence of Cytochrome P450 1A2 (Homo sapiens) (P05177 whole entry, looked up): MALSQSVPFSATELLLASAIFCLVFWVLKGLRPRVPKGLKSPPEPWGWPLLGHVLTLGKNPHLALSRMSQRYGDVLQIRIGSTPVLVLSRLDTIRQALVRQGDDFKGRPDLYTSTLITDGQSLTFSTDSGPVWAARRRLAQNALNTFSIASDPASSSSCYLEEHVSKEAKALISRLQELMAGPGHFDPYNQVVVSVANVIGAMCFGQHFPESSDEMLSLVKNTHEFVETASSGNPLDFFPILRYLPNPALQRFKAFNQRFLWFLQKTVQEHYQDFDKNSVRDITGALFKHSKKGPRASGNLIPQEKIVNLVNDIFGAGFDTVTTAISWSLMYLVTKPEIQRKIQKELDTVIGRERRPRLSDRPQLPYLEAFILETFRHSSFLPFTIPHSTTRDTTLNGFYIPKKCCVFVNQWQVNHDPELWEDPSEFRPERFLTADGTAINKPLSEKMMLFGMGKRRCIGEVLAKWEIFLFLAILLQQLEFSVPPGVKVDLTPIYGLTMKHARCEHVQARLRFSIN
Sequence of Rap guanine nucleotide exchange factor 4 (Homo sapiens) (Q8WZA2 whole entry, looked up): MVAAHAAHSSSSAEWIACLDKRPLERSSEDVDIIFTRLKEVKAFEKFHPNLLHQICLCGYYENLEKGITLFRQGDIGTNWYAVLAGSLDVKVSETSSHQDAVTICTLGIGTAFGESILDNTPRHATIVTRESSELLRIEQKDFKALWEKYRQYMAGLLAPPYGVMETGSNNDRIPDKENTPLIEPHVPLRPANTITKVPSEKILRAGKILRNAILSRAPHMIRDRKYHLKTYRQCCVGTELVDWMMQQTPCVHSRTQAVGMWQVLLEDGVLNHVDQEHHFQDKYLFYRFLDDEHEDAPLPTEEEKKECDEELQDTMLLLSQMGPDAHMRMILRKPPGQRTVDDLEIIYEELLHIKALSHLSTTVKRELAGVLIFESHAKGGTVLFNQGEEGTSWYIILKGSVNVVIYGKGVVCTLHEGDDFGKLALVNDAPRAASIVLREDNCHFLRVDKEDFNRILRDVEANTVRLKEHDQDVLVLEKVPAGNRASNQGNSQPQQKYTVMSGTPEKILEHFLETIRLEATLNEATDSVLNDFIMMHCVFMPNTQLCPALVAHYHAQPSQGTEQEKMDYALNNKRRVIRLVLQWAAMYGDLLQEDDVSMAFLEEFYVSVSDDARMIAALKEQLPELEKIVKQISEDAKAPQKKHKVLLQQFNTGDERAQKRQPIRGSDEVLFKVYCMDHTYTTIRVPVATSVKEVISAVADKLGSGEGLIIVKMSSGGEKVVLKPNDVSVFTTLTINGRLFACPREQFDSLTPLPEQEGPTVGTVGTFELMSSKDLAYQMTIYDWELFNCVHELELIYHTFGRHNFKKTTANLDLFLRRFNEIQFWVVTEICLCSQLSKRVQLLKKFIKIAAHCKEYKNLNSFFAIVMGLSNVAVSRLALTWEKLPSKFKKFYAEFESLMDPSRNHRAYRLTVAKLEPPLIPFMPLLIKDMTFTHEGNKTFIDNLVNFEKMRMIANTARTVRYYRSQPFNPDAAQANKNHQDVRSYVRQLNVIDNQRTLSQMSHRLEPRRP
Sequence of Glucocorticoid receptor (Homo sapiens) (P04150 whole entry, looked up, the tested form may be a part): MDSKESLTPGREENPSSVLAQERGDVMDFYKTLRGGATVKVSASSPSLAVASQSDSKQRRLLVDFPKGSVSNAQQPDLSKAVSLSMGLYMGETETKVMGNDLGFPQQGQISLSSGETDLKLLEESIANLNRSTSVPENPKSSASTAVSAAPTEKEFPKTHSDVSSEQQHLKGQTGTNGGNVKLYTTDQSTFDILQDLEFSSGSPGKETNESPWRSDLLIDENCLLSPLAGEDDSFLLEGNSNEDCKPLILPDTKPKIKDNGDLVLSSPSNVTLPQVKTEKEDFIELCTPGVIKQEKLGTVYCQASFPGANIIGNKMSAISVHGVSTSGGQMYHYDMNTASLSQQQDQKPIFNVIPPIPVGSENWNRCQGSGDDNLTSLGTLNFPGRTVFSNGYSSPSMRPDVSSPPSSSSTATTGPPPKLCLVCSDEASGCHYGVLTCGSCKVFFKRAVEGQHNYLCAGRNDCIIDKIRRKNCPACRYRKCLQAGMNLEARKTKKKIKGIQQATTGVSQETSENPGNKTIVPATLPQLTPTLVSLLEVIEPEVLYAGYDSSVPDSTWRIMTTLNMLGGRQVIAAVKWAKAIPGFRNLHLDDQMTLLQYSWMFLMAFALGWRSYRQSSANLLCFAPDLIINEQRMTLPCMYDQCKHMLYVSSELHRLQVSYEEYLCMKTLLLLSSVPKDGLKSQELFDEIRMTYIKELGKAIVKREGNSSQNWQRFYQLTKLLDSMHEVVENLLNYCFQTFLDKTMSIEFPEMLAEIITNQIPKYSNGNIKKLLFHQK
Sequence of Dual specificity protein kinase CLK4 (Homo sapiens) (Q9HAZ1 whole entry, looked up): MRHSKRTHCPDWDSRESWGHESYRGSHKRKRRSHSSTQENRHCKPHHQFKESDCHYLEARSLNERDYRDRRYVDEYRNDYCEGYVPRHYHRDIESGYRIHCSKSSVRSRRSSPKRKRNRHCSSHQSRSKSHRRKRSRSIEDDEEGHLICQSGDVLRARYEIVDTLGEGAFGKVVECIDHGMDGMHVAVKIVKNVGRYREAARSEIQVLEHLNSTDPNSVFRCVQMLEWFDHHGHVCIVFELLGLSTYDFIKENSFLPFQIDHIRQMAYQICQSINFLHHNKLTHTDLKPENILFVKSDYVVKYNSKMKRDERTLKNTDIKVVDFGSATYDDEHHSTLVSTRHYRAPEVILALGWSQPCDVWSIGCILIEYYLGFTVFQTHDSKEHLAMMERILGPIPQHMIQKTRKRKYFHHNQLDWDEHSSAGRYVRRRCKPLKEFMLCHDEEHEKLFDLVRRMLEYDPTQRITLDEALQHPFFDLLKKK
Sequence of 3',5'-cyclic-AMP phosphodiesterase 4B (Homo sapiens) (Q07343 whole entry, looked up): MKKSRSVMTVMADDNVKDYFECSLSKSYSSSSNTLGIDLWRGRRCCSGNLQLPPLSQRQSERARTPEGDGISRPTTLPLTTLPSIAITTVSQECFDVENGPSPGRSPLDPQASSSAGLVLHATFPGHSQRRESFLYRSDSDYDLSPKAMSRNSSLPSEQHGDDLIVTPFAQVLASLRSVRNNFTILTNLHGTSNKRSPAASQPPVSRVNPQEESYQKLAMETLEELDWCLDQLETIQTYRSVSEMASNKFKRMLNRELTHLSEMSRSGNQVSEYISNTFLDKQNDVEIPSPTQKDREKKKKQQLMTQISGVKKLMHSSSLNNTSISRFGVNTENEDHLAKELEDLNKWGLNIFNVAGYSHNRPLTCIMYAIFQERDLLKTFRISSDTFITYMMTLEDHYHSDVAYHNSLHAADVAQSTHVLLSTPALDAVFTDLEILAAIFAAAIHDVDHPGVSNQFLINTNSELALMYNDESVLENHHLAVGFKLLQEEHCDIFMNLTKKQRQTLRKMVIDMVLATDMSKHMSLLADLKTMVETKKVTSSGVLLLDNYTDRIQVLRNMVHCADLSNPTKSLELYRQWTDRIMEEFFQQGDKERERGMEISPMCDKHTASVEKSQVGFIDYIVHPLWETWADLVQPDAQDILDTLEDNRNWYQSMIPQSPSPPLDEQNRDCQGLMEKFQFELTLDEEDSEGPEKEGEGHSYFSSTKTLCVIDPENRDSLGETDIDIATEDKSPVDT
Sequence of Cytochrome P450 3A4 (Homo sapiens) (P08684 whole entry, looked up): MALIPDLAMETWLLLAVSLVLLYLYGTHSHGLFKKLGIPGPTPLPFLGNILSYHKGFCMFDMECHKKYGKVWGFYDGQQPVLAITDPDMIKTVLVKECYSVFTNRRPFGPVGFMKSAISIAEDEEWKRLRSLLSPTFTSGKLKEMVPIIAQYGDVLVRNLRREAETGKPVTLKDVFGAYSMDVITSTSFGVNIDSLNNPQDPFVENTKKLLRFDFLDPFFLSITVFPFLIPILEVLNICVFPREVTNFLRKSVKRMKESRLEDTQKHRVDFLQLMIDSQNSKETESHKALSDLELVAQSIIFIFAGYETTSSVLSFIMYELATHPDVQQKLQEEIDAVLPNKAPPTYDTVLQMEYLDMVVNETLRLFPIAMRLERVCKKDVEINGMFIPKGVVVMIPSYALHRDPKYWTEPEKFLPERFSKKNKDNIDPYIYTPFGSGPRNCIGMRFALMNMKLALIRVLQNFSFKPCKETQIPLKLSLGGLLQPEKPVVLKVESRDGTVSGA
Sequence of Ubiquitin carboxyl-terminal hydrolase 1 (Homo sapiens) (O94782 whole entry, looked up): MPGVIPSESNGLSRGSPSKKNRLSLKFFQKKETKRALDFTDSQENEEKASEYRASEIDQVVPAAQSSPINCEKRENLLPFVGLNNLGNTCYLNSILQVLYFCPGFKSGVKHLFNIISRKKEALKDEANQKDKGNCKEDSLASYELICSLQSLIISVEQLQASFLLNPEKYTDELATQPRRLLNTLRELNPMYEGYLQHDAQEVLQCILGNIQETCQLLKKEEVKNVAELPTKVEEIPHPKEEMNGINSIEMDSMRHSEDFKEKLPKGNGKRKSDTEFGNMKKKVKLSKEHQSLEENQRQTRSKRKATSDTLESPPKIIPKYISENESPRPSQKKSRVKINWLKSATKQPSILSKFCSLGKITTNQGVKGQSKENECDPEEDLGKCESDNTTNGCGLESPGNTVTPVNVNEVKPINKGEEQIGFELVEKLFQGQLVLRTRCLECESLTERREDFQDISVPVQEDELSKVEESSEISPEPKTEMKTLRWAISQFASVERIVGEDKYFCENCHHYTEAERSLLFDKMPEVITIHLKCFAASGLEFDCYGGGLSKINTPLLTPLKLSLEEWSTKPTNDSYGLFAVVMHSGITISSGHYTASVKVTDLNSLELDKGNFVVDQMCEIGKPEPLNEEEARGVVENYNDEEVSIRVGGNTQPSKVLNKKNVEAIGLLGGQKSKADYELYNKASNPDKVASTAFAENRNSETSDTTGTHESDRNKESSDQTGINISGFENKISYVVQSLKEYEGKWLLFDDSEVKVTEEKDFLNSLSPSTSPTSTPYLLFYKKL

Structure (SMILES): O=C(c1cccc(F)c1)N1CCC[C@@]2(CCN(C(c3ccccc3)c3ccccc3)C2)C1
- Potency [1]: > 11.4 µM (inactive)
- activity change, negative = inhibition [2]: 28.8% (inactive)
- Potency [3]: inactive
- activity change, negative = inhibition [4]: 0.838% (inactive)
- activity, negative = inhibition [5]: 12.6% (inactive)
- Potency [6]: > 46 µM (inactive)
- Potency [7]: inactive
- Potency [8]: inactive
- Potency [9]: 3.98 µM (active)
- Potency [10]: inactive
- activity change, negative = inhibition ([11]; at 57.5 µM (top of the series)): -11.6% (inactive)
- max response [11, 21]: 5.27%
- max response [11, 22]: -12.6%
- Potency [12]: inactive
- Potency [13]: inactive
- Potency [14]: inactive

Structure (SMILES): Cc1cc(/C=C\c2ccc3cc(N(C)C)ccc3[n+]2C)c(C)n1-c1ccccc1
- activity change, negative = inhibition [2]: 12.4% [at 17.2 µM] (inactive)
- Potency [15]: > 20.6 µM (inactive)
- Potency [6]: > 20.6 µM (inactive)
- Potency [8]: inactive
- activity change, negative = inhibition ([11]; at 25.7 µM (top of the series)): -5.56% (inactive)
- max response [11, 21]: -11.1%
- max response [11, 22]: -18.2%

Structure (SMILES): Nc1ncnc2c1ncn2[C@@H]1O[C@H](COP(=O)(O)OP(=O)(O)OP(=O)(O)OP(=O)(O)OC[C@@H]2O[C@H](n3cnc4c(N)ncnc43)[C@@H](O)[C@@H]2O)[C@H](O)[C@H]1O
- activity change, negative = inhibition ([11]; at 57.5 µM (top of the series)): 1.69% (inactive)
- max response [11, 21]: 17%
- max response [11, 22]: 19.7%

Structure (SMILES): COc1ccccc1CNc1ncncc1-c1ccccc1OC
- Potency [1]: > 11.4 µM (inactive)
- activity change, negative = inhibition [2]: -8.41% (inactive)
- activity change, negative = inhibition [4]: -16.1% (inactive)
- activity, negative = inhibition [5]: -9.32% (inactive)
- Potency [15]: > 46 µM (inactive)
- Potency [6]: > 46 µM (inactive)
- Potency [7]: inactive
- Potency [9]: 0.199 µM (active)
- Potency [10]: inactive
- activity change, negative = inhibition ([11]; at 57.5 µM (top of the series)): 6.17% (inactive)
- max response [11, 21]: 3.98%
- max response [11, 22]: 9.74%
- Potency [16]: inactive
- Potency [12]: inactive
- Potency [13]: inactive

Structure (SMILES): CN1CCN(c2ncc3nc(-c4cccc(C#N)c4)c(=O)n(C[C@H]4CCCO4)c3n2)CC1
- Potency [1]: > 11.4 µM (inactive)
- activity change, negative = inhibition [2]: 27.9% (inactive)
- Potency [3]: 15.8 µM (active)
- activity change, negative = inhibition [4]: -3.07% (inactive)
- activity, negative = inhibition [5]: 11.4% (inactive)
- Potency [15]: > 9.22 µM (inactive)
- Potency [6]: > 46 µM (inactive)
- Potency [7]: inactive
- Potency [8]: inactive
- Potency [9]: inactive
- activity change, negative = inhibition ([11]; at 57.5 µM (top of the series)): 2.76% (inactive)
- max response [11, 21]: 11.1%
- max response [11, 22]: 12.1%
- Potency [17]: inactive
- Potency [18]: inactive
- Potency [19]: inactive
- Potency [16]: inactive

Structure (SMILES): COC(=O)c1c(C)c2c(c(C)c1O)OC(=O)c1c(C)c(Cl)c(O)c(Cl)c1O2
- Potency [10]: inactive
- outcome [20]: inactive
- activity change, negative = inhibition ([11]; at 57.5 µM (top of the series)): 9.5% (inactive)
- max response [11, 21]: -4.72%
- max response [11, 22]: 1.33%
- Potency [12]: inactive
- Potency [13]: inactive
- Potency [14]: 2.48 µM (active) and 2.21 µM (active)

Structure (SMILES): COc1cc(C)c(C(=O)Oc2cc(C)c(C(=O)O)c(O)c2C)c(OC)c1C
- Potency [10]: inactive
- outcome [20]: inactive
- activity change, negative = inhibition ([11]; at 57.5 µM (top of the series)): 7.39% (inactive)
- max response [11, 21]: 9.06%
- max response [11, 22]: 19.2%
- Potency [12]: inactive
- Potency [13]: inactive
- Potency [14]: 49.4 µM (active)

Structure (SMILES): CN1CCN(c2ncc3nc(CCc4ccccc4)c(=O)n(C)c3n2)CC1
- Potency [1]: > 11.4 µM (inactive)
- activity change, negative = inhibition [2]: 14.9% (inactive)
- Potency [3]: 12.6 µM (active)
- activity change, negative = inhibition [4]: 1.74% (inactive)
- activity, negative = inhibition [5]: -2.48% (inactive)
- Potency [15]: > 9.22 µM (inactive)
- Potency [6]: > 46 µM (inactive)
- Potency [7]: inactive
- Potency [8]: inactive
- Potency [9]: inactive
- activity change, negative = inhibition ([11]; at 57.5 µM (top of the series)): 3.14% (inactive)
- max response [11, 21]: 18.8%
- max response [11, 22]: 18.3%
- Potency [17]: inactive
- Potency [18]: inactive
- Potency [19]: inactive
- Potency [16]: inactive
